Active and inactive are the calls of the source. Unless noted, how the calls were made is not given here.
Legend:
[1] = compound effects on lung adenocarcinoma cell viability – A549, calcein-AM fluorescence, 48 h, basal, profiling panel (AID 1162); details: higher = more signal; further: test concentration not given here
[2] = compound effects on differentiated 3T3-L1 adipocyte viability – cell-based, 3T3-L1 adipocytes, calcein-AM fluorescence, 48 h, basal, profiling panel (AID 1163); details: 3T3-L1 adipocytes viability, higher = more signal; further: test concentration not given here
[3] = compound effects on hepatocellular carcinoma cell viability – HepG2, calcein-AM fluorescence, 48 h, basal, profiling panel (AID 1164); details: higher = more signal; further: test concentration not given here
[4] = compound effects on multiple myeloma cell viability – MM1S, calcein-AM fluorescence, 48 h, basal, profiling panel (AID 1165); details: higher = more signal;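 further: viability of MM1S multiple myeloma cells under basal unstimulated conditions; test concentration not given here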
[5] = calcein-AM signal in unstimulated myeloma cells – cell-based, calcein-AM fluorescence, 48 h, PK04 Diversity Set, profiling panel (AID 1166); details: RPMI8226 myeloma viability, higher = more signal;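 further: cells grown under basal conditions without added stimulus; test concentration not given here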
[6] = JC-1 mitochondrial signal, unstimulated HepG2 cells – cell-based, JC-1 fluorescence, 24 h, 100 nL compound, profiling panel (AID 1167); details: HepG2 mitochondrial potential, higher = more signal; further: test concentration not given here
[7] = JC-1 mitochondrial signal, unstimulated adipocytes – cell-based, JC-1 fluorescence, 3T3-L1 adipocytes, 24 h, 100 nL compound, profiling panel (AID 1168); details: JC-1 mitochondrial fluorescence, higher = more signal, called active from +8 up or from −8 down; further: test concentration not given here
[8] = JC-1 mitochondrial signal, unstimulated myeloma cells – cell-based, JC-1 fluorescence, RPMI8226, 24 h, 100 nL compound, profiling panel (AID 1169); details: JC-1 mitochondrial potential fluorescence, higher = more signal; further: test concentration not given here
[9] = JC-1 mitochondrial signal, unstimulated MM1S myeloma – cell-based, JC-1 fluorescence, 24 h, 100 nL compound, profiling panel (AID 1170); details: MM1S mitochondrial potential, higher = more signal; further: test concentration not given here
[10] = resazurin metabolic signal in A549 cells – cell-based, resazurin fluorescence, 24 h, PK04 Diversity Set, profiling panel (AID 1171); details: A549 viability, higher = more signal, called active from +8 up or from −8 down; further: test concentration not given here
[11] = resazurin metabolic signal in HepG2 cells – cell-based, resazurin fluorescence, 24 h, PK04 Diversity Set, profiling panel (AID 1172); details: HepG2 viability, higher = more signal; further: test concentration not given here
[12] = budding yeast growth changes without added modifier – OD600, strain BY4716, 24 h, basal condition, primary screen (AID 1173); details: S. cerevisiae BY4716 growth, OD600, 24 h; higher = more signal, called active from +8 up or from −8 down
[13] = viability profiling in MM1S myeloma cells – cell-based, resazurin fluorescence, basal, 24 h, PK04 Diversity Set, profiling panel (AID 1174); details: higher = more signal, called active from +8 up or from −8 down; further: test concentration not given here
[14] = biological target: Dihydroorotate dehydrogenase (quinone), mitochondrial (Plasmodium falciparum (isolate 3D7)) (UniProt Q08210); test: inhibition of P. falciparum DHODH – biochemical, C-terminal His tag, absorbance 600 nm, primary screen (AID 1175); details: PfDHODH enzyme, DCIP absorbance 600 nm; higher = more signal, called active from +8 up or from −8 down;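 further: recombinant parasite enzyme with a five histidine tag at its C terminus; test concentration not given here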
[15] = inhibition of PAO1 biofilm formation – strain PAO1, LB-PBS medium, absorbance 600 nm, primary screen (AID 1176); further: test concentration not given here; details: P. aeruginosa PAO1 growth/biofilm, A600, 12 h; higher = more signal
[16] = growth modulation of vineyard yeast isolate – strain RM11-1a, OD600, basal, 24 h, primary screen (AID 1177);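 further: cultures grown under basal conditions with no added stressor; test concentration not given here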; details: S. cerevisiae RM11-1a growth, OD600, 24 h; higher = more signal, called active from +8 up or from −8 down
[17] = growth of efflux-deficient E. coli DRC39 – strain DRC39, OD650, 24 h, E. coli filamentation inducers, primary screen (AID 1178);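 further: growth measured as culture turbidity by optical density at 650 nm; test concentration not given here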; details: E. coli DRC39 acrAB, higher = more signal, called active from +8 up or from −8 down
[18] = growth of efflux-deficient E. coli DRC39 – strain DRC39, OD650, 48 h, E. coli filamentation inducers, primary screen (AID 1179);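 further: screen aims at cell division blockers that make cells filament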; details: E. coli DRC39 delta-acrAB growth, higher = more signal, called active from +8 up or from −8 down
[19] = viability profiling in RPMI8226 myeloma cells – cell-based, resazurin fluorescence, basal, 24 h, PK04 Diversity Set, profiling panel (AID 1180); details: higher = more signal;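 further: RPMI8826 multiple myeloma cell line at 5000 cells per well; test concentration not given here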
[20] = biological target: E3 ubiquitin-protein ligase XIAP (Homo sapiens) (UniProt P98170); test: small molecules binding XIAP protein – biophysical, small-molecule microarray, fluorescence 635 nm, primary screen (AID 1181); details: higher = more signal;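 further: score merges 667 nm emission and signal to noise over triplicate slides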
E3 ubiquitin-protein ligase XIAP (Homo sapiens), sequence (P98170 whole entry, looked up): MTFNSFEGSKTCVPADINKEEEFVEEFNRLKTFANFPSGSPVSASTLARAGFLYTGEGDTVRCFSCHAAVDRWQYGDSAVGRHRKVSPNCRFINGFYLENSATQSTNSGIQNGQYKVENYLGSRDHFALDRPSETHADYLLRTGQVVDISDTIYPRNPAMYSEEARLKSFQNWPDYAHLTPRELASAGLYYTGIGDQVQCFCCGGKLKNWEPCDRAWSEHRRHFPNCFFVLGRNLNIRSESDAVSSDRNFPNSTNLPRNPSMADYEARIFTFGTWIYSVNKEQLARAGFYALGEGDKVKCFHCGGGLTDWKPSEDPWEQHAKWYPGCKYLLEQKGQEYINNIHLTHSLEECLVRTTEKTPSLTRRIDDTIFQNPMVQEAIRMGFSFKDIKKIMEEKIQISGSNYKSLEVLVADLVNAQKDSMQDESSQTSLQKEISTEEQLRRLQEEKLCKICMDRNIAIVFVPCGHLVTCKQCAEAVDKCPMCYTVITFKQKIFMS

Dihydroorotate dehydrogenase (quinone), mitochondrial (Plasmodium falciparum (isolate 3D7)), sequence (Q08210 whole entry, looked up): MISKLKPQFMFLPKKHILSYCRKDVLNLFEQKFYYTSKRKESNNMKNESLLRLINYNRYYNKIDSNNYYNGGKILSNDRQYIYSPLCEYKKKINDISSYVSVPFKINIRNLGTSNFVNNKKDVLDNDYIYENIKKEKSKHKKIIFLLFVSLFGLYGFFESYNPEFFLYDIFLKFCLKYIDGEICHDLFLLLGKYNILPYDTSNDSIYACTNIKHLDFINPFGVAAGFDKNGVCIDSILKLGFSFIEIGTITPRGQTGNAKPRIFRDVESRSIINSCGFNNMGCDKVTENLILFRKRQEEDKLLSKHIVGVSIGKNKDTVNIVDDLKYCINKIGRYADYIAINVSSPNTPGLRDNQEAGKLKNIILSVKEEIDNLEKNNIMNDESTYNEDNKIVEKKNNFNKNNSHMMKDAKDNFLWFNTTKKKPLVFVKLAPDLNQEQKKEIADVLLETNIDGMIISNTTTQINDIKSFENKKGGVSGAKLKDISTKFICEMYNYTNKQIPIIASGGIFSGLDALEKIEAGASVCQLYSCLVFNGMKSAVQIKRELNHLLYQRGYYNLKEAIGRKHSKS

SMILES | z-score [1] | z-score [2] | z-score [3] | z-score [4] | z-score [5] | z-score [6] | z-score [7] | z-score [8] | z-score [9] | z-score [10] | z-score [11] | z-score [12] | z-score [13] | composite z-score [14] | z-score [15] | z-score [16] | z-score [17] | z-score [18] | z-score [19] | composite z-score [20]
C=CC[C@H](O)c1ccc(O)c2ccccc12 | 0.902 | -0.0385 | -0.817 | -2.84 | -3.71 | -2.13 | 0.241 (inactive) | -0.752 | -1.71 | -0.409 (inactive) | -0.129 | -15.1 (active) | -1.42 (inactive) | -1.86 (inactive) | 0.614 (inactive) | 0.891 (inactive) | 0.682 (inactive) | 0.419 (inactive) | -1.05 | -0.113
CC(C)c1ccc(NN2C(C(O)C3CCCCC3)C=CC3C(=O)N(c4ccccc4)C(=O)C32)cc1 (stereo not given) | 0.19 | -1.19 | 1.41 | -0.381 | -0.886 | -1.49 | -0.176 (inactive) | 0.227 | -1.36 | -0.519 (inactive) | -0.454 | -0.618 (inactive) | -1.12 (inactive) | -0.74 (inactive) | 1.52 (inactive) | 0.409 (inactive) | -0.148 (inactive) | 0.51 (inactive) | -0.675 | 0.0471
COC(=O)[C@@]1(Cc2ccc(F)cc2)[C@@H]2C(=CC(=O)[C@H]2CC(=O)C(=O)N2CCCC2)CN1C(=O)c1ccccc1 | -1.77 | 1.16 | -1.32 | -2.6 | -4.29 | 3.9 | -0.568 (inactive) | -0.686 | -2.82 | -1.97 (inactive) | -1.96 | 0.336 (inactive) | -2.67 (inactive) | -3.95 (inactive) | 2.55 (inactive) | 0.381 (inactive) | 0.132 (inactive) | -0.363 (inactive) | -5.25 | -0.0391
COc1ccc(NN2C(C(O)c3ccccc3)C=CC3C(=O)N(C4CCCCC4)C(=O)C32)cc1 (stereo not given) | -0.408 | -0.503 | 0.0544 | -1.37 | -1.82 | -0.536 | 0.0258 (inactive) | -0.335 | -0.253 | 1.67 (inactive) | -0.403 | 0.047 (inactive) | -0.0925 (inactive) | -0.638 (inactive) | 0.505 (inactive) | 1.5 (inactive) | -0.0187 (inactive) | 0.0413 (inactive) | 0.0134 | 0.0348
O=C1c2ccccc2[C@@]2(Cc3ccccc3N(CC(F)(F)F)C2=O)[C@H](c2ccc(CO)cc2)N1Cc1ccccc1 | -0.293 | 1.21 | -1.13 | 0.191 | -2.24 | -0.631 | -2.33 (inactive) | 0.928 | -1.09 | -0.279 (inactive) | -0.584 | 0.714 (inactive) | -0.0925 (inactive) | -17.8 (active) | 0.118 (inactive) | -0.224 (inactive) | 0.117 (inactive) | -1.66 (inactive) | -0.341 | -0.231
CCOC(=O)C[C@H]1[C@H](OC(=O)c2ccc(-c3ccccc3)cc2)[C@@H](NC(=O)c2ccc(-c3ccccc3)cc2)c2cc(OCCCO)ccc2N1C(=O)c1ccccc1 | -0.555 | -0.132 | -0.134 | 0.125 | -0.473 | 0.642 | -0.45 (inactive) | 0.812 | 0.0869 | -0.769 (inactive) | -0.697 | 1.36 (inactive) | -1.01 (inactive) | -0.0085 (inactive) | 0.0307 (inactive) | 0.795 (inactive) | -0.168 (inactive) | -0.331 (inactive) | -0.967 | 0.0766
CC(C)(C)OC(=O)N1[C@@H](C=C(Br)Br)COC1(C)C | 0.4 | 0.46 | 1.32 | -0.255 | -0.639 | 0.175 | 1.2 (inactive) | -0.187 | 0.548 | -1.4 (inactive) | 0.373 | -4.13 (inactive) | 0.0757 (inactive) | -1.74 (inactive) | -0.677 (inactive) | -1.65 (inactive) | 0.559 (inactive) | 0.6 (inactive) | -0.673 | 0.0335
C=C(C)C1CN([C@H](CO)c2ccccc2)C(=O)/C1=C\c1ccccc1 (stereo not given in full) | -0.121 | 1.55 | 0.0701 | -0.313 | -1.89 | -1.11 | 0.0548 (inactive) | 0.354 | -1.06 | -0.846 (inactive) | -0.607 | -5.73 (inactive) | 0.44 (inactive) | -2.88 (inactive) | -0.234 (inactive) | 0.119 (inactive) | 0.408 (inactive) | -0.719 (inactive) | 0.064 | 0.126
COc1ccc([Si](C)(C)[C@H]2[C@H](CC(=O)N(CCO)Cc3ccccc3)O[C@@]3(C(=O)N(Cc4cccc(N5CCCCC5=O)c4)c4ccccc43)[C@@H]2C)cc1 | -0.166 | 1.19 | -1.16 | -0.391 | -4.18 | 0.553 | 1.65 (inactive) | -0.981 | -1.61 | -1.91 (inactive) | -0.415 | -0.0548 (inactive) | -2.35 (inactive) | -1.02 (inactive) | 1.77 (inactive) | 1.45 (inactive) | 0.72 (inactive) | 0.832 (inactive) | -3.16 | -0.0559

From PubChem BioAssay
